# Bioassay records: PubChem, National Center for Advancing Translational Sciences (NCATS)
# ATXN2 expr inh: reduces ATXN2 reporter expression in HEK-293 cells; 360,000 compounds, 0.72% hits; Potency, µM (top dose mostly 57 µM), without a hit: at the top dose activity change, negative = inhibition, hits mostly inhibitors; HEK-293 ATXN2-luciferase reporter, luminescence, 24 h; also: % is scaled to controls: 0 for no effect and ±100 for the full control effect; nearly all actives have a fitted effect of over 55% in size
#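 qHTS (up to 57 uM final) was run with 24 h compound exposure of reporter cells at 37 °C. Each well was multiplexed: SteadyGlo luminescence measured ATXN2-luciferase expression after a fluorogenic Gly-Phe-AFC viability readout (25 uM final).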
# HepG2 tox: counter-screen for TGF-b inhibitors: cytotoxicity in HepG2 cells. HepG2 CAGA-GFP viability, ATP luminescence, 18 h. Potency, µM (doses to about 46.1 µM), for inactives: top-dose activity change, negative = cytotoxicity, actives largely listed as cytotoxic. 410,000 compounds, 0.76% hits. AID 588856
#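 HepG2 CAGA-GFP cells (1000/well, DMEM with 1% FBS) received compound, then TGF-beta at 500 pg/mL final, and were incubated 18 hours at 37 degrees C. Viability was read by CellTiter-Glo luminescence. Media-only wells were set as complete cell-killing and DMSO as no toxicity.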
# VP16 counter: inhibits Gal4-VP16 luciferase reporter, ROR gamma counter-screen; Potency, µM (top dose mostly 53.6 µM), for inactives: at the top dose activity, negative = inhibition, actives largely listed as inhibitors; Drosophila S2 Gal4-VP16 UAS-luciferase, luminescence, 20 h; AID 2546; 310,000 compounds, 3.5% hits;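 also: Gal4-VP16 expression switched on by copper sulfate through the metallothionein promoter; % is scaled to controls: 0 for no effect and ±100 for the full control effect; nearly all actives have a fitted effect of over 50% in size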
# RORg inh: blocks mouse ROR gamma transcriptional activity. P51450. Drosophila S2 Gal4-RORgamma UAS-luciferase reporter, 20 h. Potency, µM (series often up to 53.6 µM), inactives show at the highest dose activity change, negative = inhibition, actives largely listed as inhibitors. 310,000 compounds, 5.4% hits. AID 2551; also: % is scaled to controls: 0 for no effect and ±100 for the full control effect; nearly all actives have a fitted effect of over 60% in size
# Target sequence (P51450 whole entry, looked up, the tested form may be a part): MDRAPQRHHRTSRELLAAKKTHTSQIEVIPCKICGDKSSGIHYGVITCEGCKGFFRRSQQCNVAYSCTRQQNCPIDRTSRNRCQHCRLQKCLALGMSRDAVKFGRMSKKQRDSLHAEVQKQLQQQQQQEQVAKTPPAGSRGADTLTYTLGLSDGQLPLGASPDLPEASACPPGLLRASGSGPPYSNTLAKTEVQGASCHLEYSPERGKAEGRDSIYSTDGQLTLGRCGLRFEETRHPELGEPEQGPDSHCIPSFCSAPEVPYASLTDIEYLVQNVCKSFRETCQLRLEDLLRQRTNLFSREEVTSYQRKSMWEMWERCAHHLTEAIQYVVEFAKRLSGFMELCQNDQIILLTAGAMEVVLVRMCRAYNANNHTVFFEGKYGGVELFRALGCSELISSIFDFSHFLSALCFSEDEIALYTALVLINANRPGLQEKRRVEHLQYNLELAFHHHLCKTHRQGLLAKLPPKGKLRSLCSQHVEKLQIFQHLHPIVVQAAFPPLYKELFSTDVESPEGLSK
#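 Using a luciferase readout, inhibitors were identified by reduced reporter activity in Drosophila cells coexpressing a copper-inducible Gal4–ROR gamma fusion and UAS-driven Photinus luciferase, incubated 20 hr after 700 uM copper sulfate.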
# TGFb inhibitor: TGF-b pathway inhibition; 410,000 compounds, 1.2% hits; HepG2 CAGA-GFP TGF-b/SMAD3 reporter, GFP fluorescence, 18 h; TGF-beta stimulated, 500 pg/mL final; AID 588855; Potency, µM (highest dose often 46.1 µM), for inactives: at the top dose activity, negative = inhibition, usual class: inhibitors; also: % is scaled to controls: 0 for no effect and ±100 for the full control effect; nearly all actives have a fitted effect of over 65% in size
#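 HEPG2 CAGA-GFP, 1000 cells/well; 2 h settle, 37 C; cpd via pin tool; TGF-b 500 pg/mL final; 18 h, 37 C; GFP imaging ex488/em500-530; %Activity normalised to -TGF-b and +DMSO controls; CRC fit, curve class.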
# ATXN viability: viability counter-screen for ATXN expression inhibitors; S2 cells (HEK-293 line with an ATXN2-luciferase reporter) viability, CellTiter-Fluor protease fluorescence, 24 h; AID 651635; 400,000 compounds, 0.49% hits; Potency, µM (series often up to 56.7 µM), usual class: cytotoxic; also: nearly all actives have a fitted effect of over 40% in size
# Starred values were filed as active, the others as inactive; i = inactive; ? = inconclusive; . = no result shown; [ ] = another dose, or the depositor's remark. In the library only some 6.3% were active in any assay of this set; here they are far more common. Calls follow the shape of the dose curve; as a rule, active = well fitted curve in the direction sought with a large enough effect; inconclusive = small, poorly fitted or top-dose-only effect, or another doubt; inactive = no such curve, though single readings can be large; an effect the other way counts as inactive or inconclusive. Potency is read from the fitted curve at half-maximal effect.
SMILES,ATXN2 expr inh,HepG2 tox,VP16 counter,RORg inh,TGFb inhibitor,ATXN viability
Cc1ccc(C(=O)CN2C(=O)c3ccccc3S2(=O)=O)cc1,1µM*,-22%,?,2.2µM*,2%,i
Clc1nc(NCc2cccs2)c2[nH]cnc2n1,.,1%,.,.,17%,.
C=CCNC(=S)N/N=C/c1ccc(-c2cc(Cl)ccc2Cl)o1,?,-9%,-4%,2%,-8%,i
COc1ccc([C@H]2Oc3cc(O)cc(O)c3C(=O)C2[C@@H]2C(=O)c3c(O)cc(O)cc3O[C@@H]2c2ccc(OC)cc2)cc1 (some centres undefined),-7%,-112%,22µM*,-90%,?,i
Cc1cc(C)cc(NS(=O)(=O)c2ccc3c(c2)CCCN3C(=O)C2CCC2)c1,?,-34%,.,.,?,25µM*
CCOc1ccc(CN2C(=O)c3ccccc3Sc3ccc(C(=O)NC4CCC(C)CC4)cc32)cc1 (centres undefined),16%,-13%,.,.,5%,i
O=C(O)c1cccc(N/N=C/c2cc(Br)cc(Br)c2O)c1,50%,-26%,-17%,?,?,i
O=C1N[C@@H](Cc2ccccc2)COC(=O)[C@H](Cc2ccc(F)cc2)CC/C=C/C[C@@H]1CC(=O)N(CCO)Cc1ccccc1,?,1%,.,.,?,?
CCCC1OC2CC3C4CCC5=CC(=O)C=CC5(C)C4C(O)CC3(C)C2(C(=O)O)O1 (centres undefined),5%,-2%,-10%,14µM*,1%,?
CN(CCc1ccccc1)C(=O)c1cccc(NC(=O)Cc2cccc(NC(=O)C3CCCN(C(=O)C4CCCC4)C3)c2)c1 (centres undefined),-16%,12%,.,.,-14%,?
Cc1ccc2nc(C(Cl)(Cl)Cl)nc(N/N=C/c3ccncc3)c2c1,-1%,1%,-3%,-14%,41%,i
COc1ccc(C2c3ccc(O)cc3Oc3ncn(Cc4ccco4)c(=N)c32)cc1 (centres undefined),.,-35%,23%,8%,6%,i
CCC[C@H](NC(=O)[C@H](CC(C)C)N(C)C(=O)CNC(=O)[C@@H](NC(=O)[C@H](Cc1ccccc1)NC(=O)[C@H](CCCCN)NC(=O)[C@@H](N)CC(=O)O)C(C)C)C(N)=O,.,.,-8%,3%,.,.
CCCCn1c(SCC(=O)c2cc(OC)ccc2OC)nc2cc(S(N)(=O)=O)ccc21,-17%,-15%,0%,12%,-1%,i
CN1CCN(C(c2ccccn2)c2cc(Cl)c3cccnc3c2O)CC1 (centres undefined),.,-13%,5µM*,1.4µM*,?,i
CCCNC(=O)C1(C)CCN(C(=O)c2cc(C(C)(C)C)nn2C)C1 (centres undefined),2%,-3%,.,.,17%,i
O=C(N/N=C/c1ccc(N2CCOCC2)s1)c1ccccc1Br,6%,7%,-7%,11µM*,?,i
O=C(Nc1nnc([C@H]2C[C@H](O)[C@@H](CO)O2)s1)c1cccc(OC(F)(F)F)c1,9%,4%,.,.,20%,i
Cc1cc(N2CCN(c3ccccc3)CC2)nc(-n2nc(C)cc2C)n1,?,-34%,1.3µM*,0.28µM*,?,i
Cc1cnc(-n2ncc(C(=O)NC(C)(C)CO)c2-c2cccs2)nc1-c1ccc(F)cc1,.,.,.,.,.,i
COc1cc(/C=N\n2nnnc2N)ccc1OCc1ccc(F)cc1,12%,-1%,?,-4%,17%,i
Cc1cc(C)nc(-n2nc(C)cc2Nc2ccccc2)n1,-22%,-13%,0.22µM*,0.11µM*,-17%,?
NC(=S)N/N=C/c1ccccc1,-4%,-17%,20µM*,16µM*,?,i
Cc1[nH]n2c(=O)cc(-c3ccc(Cl)cc3)nc2c1-c1ccccc1,3.5µM*,-43%,.,.,10µM*,i
COc1cc(C(=O)Nc2nc3ccccc3[nH]2)ccc1OC(F)F,?,-9%,7.9µM*,5µM*,-22%,?
OCCN1CCN(CC(O)COc2ccc(C34CC5CC(CC(C5)C3)C4)cc2)CC1 (centres undefined),-27%,16µM*,?,?,?,i
C=CCn1c(-c2cc(Cl)ccc2OC)n[nH]c1=S,-3%,-14%,18µM*,11µM*,4%,i
CC(C)C(NC(=O)C12CC3CC(CC(C3)C1)C2)C(=O)NC1=NCCS1 (centres undefined),.,.,-4%,18µM*,.,.
C[C@@H](Oc1cc(-n2cnc3ccc(CN4CCN(C)CC4)cc32)sc1C(N)=O)c1ccccc1C(F)(F)F,31µM*,.,.,.,.,.
